Target: Solute carrier family 2, facilitated glucose transporter member 1 (Homo sapiens) (UniProt P11166)
Assay: ST_JUDE_LEISH: Cytotoxicity at 2uM final concentration against transgenic Leishmania Mexicana promastigotes LmGLUT1 that are glucose transport deficient and complemented with the human glucose transporter GLUT1. Activity is measured by DNA content using SYBR green in vitro
Assay type: functional

Solute carrier family 2, facilitated glucose transporter member 1 (Homo sapiens), sequence (P11166 whole entry): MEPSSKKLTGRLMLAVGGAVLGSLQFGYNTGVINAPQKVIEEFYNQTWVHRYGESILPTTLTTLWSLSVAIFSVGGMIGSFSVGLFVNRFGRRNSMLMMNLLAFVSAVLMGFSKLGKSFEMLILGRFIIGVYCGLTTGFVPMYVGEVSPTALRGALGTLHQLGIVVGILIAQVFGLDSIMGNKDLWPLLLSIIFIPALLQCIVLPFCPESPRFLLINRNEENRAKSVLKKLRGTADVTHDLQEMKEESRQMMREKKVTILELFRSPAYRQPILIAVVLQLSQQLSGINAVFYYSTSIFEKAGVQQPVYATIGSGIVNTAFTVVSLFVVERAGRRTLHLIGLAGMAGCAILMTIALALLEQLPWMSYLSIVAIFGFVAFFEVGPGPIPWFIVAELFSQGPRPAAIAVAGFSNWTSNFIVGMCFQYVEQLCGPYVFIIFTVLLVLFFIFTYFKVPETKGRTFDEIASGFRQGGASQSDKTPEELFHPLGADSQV

| Structure (SMILES) | inhibition [%] |
| --- | --- |
| Cc1cc(NC(=O)c2cc(S(=O)(=O)N3CCCCC3)ccc2C)no1 | 4.25 |
| O=C(Nc1ccc(C(F)(F)F)cc1)NC1CCN(c2ccnc3cc(Cl)ccc23)CC1 | 6.47 |
| COc1ccc2nc3cc(Cl)ccc3c(NCCCCCCNc3c4ccc(Cl)cc4nc4ccc(OC)cc34)c2c1 | 10.3 |
| Cc1cc(NC(=O)Nc2ccc(C(C)(C)C)cc2)c2ccccc2n1 | 1.18 |
| N=C(Nc1cccc(Cc2ccccc2)n1)Nc1ncccn1 | 2.06 |
| CCOc1cc(OCC)c2ccccc2c1CNCCCCCCNCc1c(OCC)cc(OCC)c2ccccc12 | 83.2 |
| O=c1ccc2ccc(O)c(O)c2o1 | 7.05 |
| Cc1ccc(Nc2ccnc(Nc3ccc(C)c(F)c3)n2)cc1O | 9.14 |
| CC(C)(C)c1ccc(OCC(=O)NC2CCN(c3ccnc4cc(Cl)ccc34)C2)cc1 (stereo not given) | 0.64 |
| CC(C)CNCc1cccc(-c2cccc(CN(CCCN3CCN(C)CC3)C(=O)NC3CCCCC3)c2)c1 | 0.8 |
| CCCCCC(C)C(C)c1cc(O)c2c(c1)OC(C)(C)C=C2c1cc[n+]([O-])cc1 (stereo not given) | 11 |
| CCn1cc(-c2cc(C(=O)Nc3ccc(OC)cc3C)c3ccccc3n2)c(C)n1 | 7.19 |
| CC(=O)Nc1ccc2[nH]cc(C3CCN(CC4CCN(C(=O)/C=C/c5ccc(Cl)c(Cl)c5)CC4)CC3)c2n1 | 3.09 |
| COc1ccc(Nc2nc(NCc3cccnc3)cc(-c3ccc(OC)cc3)n2)cc1 | -0.44 |
| COc1cc(-c2nc(-c3ccncc3)c(-c3ccc4c(c3)CCC4=NO)[nH]2)ccc1OCCN1CCN(C)CC1 | 6.6 |
| Cc1ccc(C(NC(=O)Cc2ccccc2)c2ccc3cccnc3c2O)cc1 (stereo not given) | 8.52 |
| O=C(C=Cc1ccc(Cl)c(Cl)c1)NCCCCCN1CCC(CCNS(=O)(=O)c2ccc(F)cc2)CC1 | 1.24 |
| COc1ccc(CNc2ncc(-c3ccsc3)c(-c3nccs3)n2)cc1OC | 0.9 |
| Cc1cc(OCC(=O)Nc2ccc(-c3nc4ccccc4[nH]3)cc2)cc(C)c1Cl | 0.45 |
| CCOC(=O)c1cncc(/C=C/c2cc(C)cnc2N)c1 | 5.82 |

| Structure (SMILES) | inhibition [%] |
| --- | --- |
| COc1cc(C)cc(CN2CCC(Cc3ccccc3)CC2)c1O | 0.53 |
| COc1cccc(Nc2c(C(N)=O)cnc3ccc(-c4ccccc4)cc23)c1 | 0.37 |
| N#Cc1ccc(C(=O)Nc2cc(-c3cccc(O)c3)cc3[nH]ncc23)cc1 | 2.57 |
| CC(C)(C)c1ccc2[nH]c(-c3ccc(/C=C/C(=O)NCc4ccc(Cl)c(Cl)c4)cc3)nc2c1 | 6 |
| CCN(CCNC(=O)Cn1c(C)cc2cc([N+](=O)[O-])ccc21)c1cccc(C)c1 | 6.46 |
| CCCOc1cc(NC(=O)Nc2ccnc3ccccc23)cc(OCCC)c1 | -2.56 |
| COc1ccc(NC(=O)c2csc(-c3cc(NC(=O)c4ccnc(N5CCCC5)c4)ccc3C)c2)cc1N1CCN(C)CC1 | 1.89 |
| CCC[C@@H]1CCN[C@H]([C@H](O)c2ccnc3ccc(OC)cc23)C1 | 4.68 |
| Cc1nn(C)c(C)c1CN(Cc1nc(-c2cccc(Oc3ccccc3)c2)oc1C)C1CC1 | 4.08 |
| COc1ccc2ncc(F)c(CCN3CC[C@@H](CNCc4cc5c(cn4)OCS5)C3)c2n1 | 2.66 |
| Cc1cccc(C(=O)NC(NC(=S)Nc2cc(Cl)ccc2Cl)C(Cl)(Cl)Cl)c1 (stereo not given) | -0.37 |
| CCOC(=O)CN(c1ccc(Br)cc1OCCOc1cc(Br)ccc1N(CC(=O)OCC)C(C)C(=O)OCC)C(C)C(=O)OCC (stereo not given) | 1.16 |
| COc1ccc(CCCc2nc(N)nc(N)c2-c2ccc(Cl)cc2)cc1 | 6.21 |
| O=C(CSc1nn(-c2ccccc2)c(=S)s1)c1c[nH]c2ccccc12 | 2.16 |
| CC(C)[C@H](NC(=O)NC1CCC(CCN2C3CCC2CC(OC(=O)C(CO)c2ccccc2)C3)CC1)C(O)(c1ccccc1)c1ccccc1 (stereo not given in full) | 3.62 |
| SC(=Nc1ccc(Cl)c(Cl)c1)NN=Cc1ccccn1 | 1.55 |
| COCCOC(=O)C(=O)c1c(-c2ccccc2)c(-c2ccc(OC)c(OC)c2)c2c3cc(OC)c(OC)cc3ccn12 | 4.89 |
| CN(C)CCOc1ccc(-n2c(-c3nonc3N)nc3cncc(-c4ccc(F)cc4)c32)cc1 | 3.17 |
| CCCC(=O)c1cnc2cc(O)ccc2c1Nc1ccccc1C | 6.19 |
| CN(C)CCN(C)Cc1cccc(-c2ccc3c(Nc4cc(O)c(Cl)cc4F)ccnc3c2)c1 | 1.45 |

Source: ChEMBL document CHEMBL3433997, “St. Jude Leishmania screening dataset” (2016)
